The panel holds about 83,000 compounds, 20% with a hit somewhere; the sample as a whole holds those more often.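 Single-concentration screen, 48 h exposure, 96-well plates. Endpoint: percent growth. Below 10 = active.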 A number with no mark means an inactive call. Calls of active or inactive are those of the source.

Here are results for 15 molecules from PubChem BioAssay (NCI).

Assay in all cases: NCI-60 one-dose screen, 48 h (100 = growth as untreated, 0 = no growth, -100 = all killed)
Details in all cases: 10 µM unless noted

For assay [1], the system named is NCI-H23 lung.
The subject of assay [2] is NCI-H226 lung.
The test system of assay [3] is NCI-H322M lung.
Assay [4] has as its system HOP-62 NSCLC.
Assay [5] relates to NCI-H460 lung.
The test system of assay [6] is HOP-92 NSCLC.
For assay [7], the system named is NCI-H522 lung.
In assay [8] the test system is A549/ATCC NSCLC.
Assay [9] deals with 786-0 renal.
Assay [10] deals with COLO 205 colon.
The test system of assay [11] is DU-145 prostate.
Assay [12] relates to K-562 leukemia.
Assay [13] relates to MALME-3M melanoma.
The test system of assay [14] is MDA-MB-231 breast.
Assay [15] concerns RXF 393 renal.
Assay [16] concerns SF-268 CNS.
Assay [17] relates to SF-295 CNS.
Assay [18] deals with SF-539 CNS.
Assay [19] has as its system UACC-257 melanoma.
Assay [20] concerns M14 melanoma.

Consider `O=C(N=c1n(-c2ccccc2)nc2n1CCN2C1=NCCN1)c1ccc(Cl)cc1`, for which the growth is 86.9% in assay [1]; 93.3% in assay [2]; 91.2% in assay [3]; 91.6% in [4]; 77.3% in assay [5]; 61% in assay [6]. In addition, the growth was 95.9% in assay [7]; 83.4% in [8]; 104% in assay [9]; 62.2% in [10]; 95.7% in assay [11]; 71.9% in [12]. Moreover, the growth in assay [13] is 91.3%; in assay [14], 69.5%; in assay [15], 61.9%; in assay [16] it was 83.8%; in assay [17], 97.1%; in assay [18], 77.8%. Further, the growth in [19] was 102%; in assay [20], 107%.

Take `COc1ccc2c3ccnc(C(F)(F)F)c3n(CCCCN)c2c1`: the growth in assay [1] is 54.6%; in assay [2] it was 52.4%; in [3] it was 65.3%; in [4] it was 40.1%; in assay [5] it was 47.1%; in [6], -22.3% (active). In addition, the growth in [7] is 11.4%; in assay [8], 77%; in [9] it was 54.5%; in assay [10], 10.7%; in [11], 71.4%; in assay [12], 71.1%. Further, the growth in assay [13] is 43.7%; in assay [14] it was 41.5%; in assay [15], 49.8%; in [16], 67.5%; in [17], 59.7%; in assay [18], 34.6%. Moreover, the growth in assay [19] was 37.9%; in assay [20], 23.6%.

Turning to `Brc1ccc(-c2nnc3c4[nH]ccc4ncn23)cc1`, the growth in [1] was 88.3%; in [2], 96.7%; in [3] it was 91%; in [4], 92.6%; in assay [5], 90.1%; in assay [6], 69.6%. For the same molecule, the growth in assay [7] was 80.9%; in [8], 91.8%; in assay [9], 94%; in assay [10], 109%; in assay [11], 101%; in [12], 79.9%. Moreover, the growth was 101% in assay [13]; 44.4% in assay [14]; 107% in [15]; 92.4% in assay [16]; 96.1% in [17]; 102% in [18]. Also, the growth in assay [19] was 109%; in assay [20] it was 102%.

In the case of `N#C/C(C(=O)c1ccccc1)=C1/C(=O)Nc2ccc(F)cc21`, the growth in assay [1] is 98.4%; in assay [2], 95.4%; in [3], 108%; in [4], 84.8%; in assay [5] it was 106%; in [6], 115%. The growth was 96.6% in assay [7]; 105% in [8]; 101% in assay [9]; 119% in assay [10]; 110% in assay [11]; 110% in assay [12]. Besides, the growth is 104% in assay [13]; 92.2% in assay [14]; 127% in assay [15]; 101% in assay [16]; 102% in [17]; 96.9% in [18]. Also, the growth was 103% in assay [19] and 104% in assay [20].

For the molecule `COc1ccc2[nH]c(C(=O)N3CCN(C(=O)OCc4ccc5c(Br)cc(Br)c(O)c5n4)CC3)cc2c1`, the growth was -78.2% (active) in [1]; -84.3% (active) in assay [2]; -87.1% (active) in assay [3]; -67% (active) in assay [4]; -60.3% (active) in [5]; -83.9% (active) in assay [6]. The growth in assay [7] was -78.4% (active); in [8], -79.5% (active); in assay [9], -93% (active); in assay [10], -83.1% (active); in assay [11], -97.8% (active); in assay [12], 2.19% (active). The growth in assay [13] is -95.3% (active); in assay [14], -84.6% (active); in [15], -87.9% (active); in assay [16], -80.2% (active); in assay [17], -87.8% (active); in assay [18], -99.8% (active). The figures for the growth in assay [19] and in assay [20] were -59.1% (active) and -77.9% (active), respectively.

As to `O=C(NNc1ccc(-c2ccccc2)nn1)c1ccccc1`, the growth in assay [1] was 99.6%; in [2], 102%; in assay [3] it was 94.7%; in assay [4] it was 104%; in [5], 100%; in assay [6], 91.6%. The growth in [7] is 97.8%; in [8], 106%; in assay [9] it was 93.3%; in assay [10] it was 107%; in [11], 104%; in assay [12] it was 92.2%. Moreover, the growth in assay [13] was 100%; in assay [14], 97.4%; in [15], 110%; in [16], 95%; in [17], 94.3%; in assay [18], 102%. Moreover, the figures for the growth in assay [19] and in assay [20] were 103% and 98.8%, respectively.

In the case of `Cc1cc[n+](CCCCCCCCCC[n+]2ccc(C)cc2)cc1`, the growth in [1] is 68.8%; in assay [2], 68.3%; in assay [3], 109%; in [4], 87.7%; in [5] it was 98.7%; in [6], 99.8%. Further, the growth in [7] is 91.6%; in assay [8] it was 73.3%; in assay [9], 97.5%; in assay [10], 103%; in assay [11], 93.7%; in assay [12], 79.8%. The growth in [13] was 113%; in assay [14], 105%; in assay [15], 127%; in [16] it was 93.4%; in [17], 73.1%; in assay [18], 99.2%. For the same molecule, the growth in [19] is 106%; in assay [20], 97.7%.

In the case of `Clc1ccc2nc(-c3ccc(-c4ccc(/C=N/NC5=NCCN5)cc4)s3)cn2c1`, the growth was 106% in [1]; 94.9% in assay [2]; 98.3% in [3]; 98.6% in [4]; 100% in assay [5]; 76.5% in [6]. The growth in assay [7] was 106%; in assay [8] it was 99.9%; in assay [9], 95.5%; in [10], 107%; in [11], 101%; in assay [12], 4.14% (active). Besides, the growth in assay [13] was 94.3%; in [14] it was 96.3%; in [15], 82.5%; in assay [16], 94.2%; in assay [17] it was 97.2%; in [18], 83.1%. The growth in assay [19] is 101%; in assay [20], 97.7%.

Consider `C/C=C/C1OC23CCCCC2C(C#N)(C(=N)O3)C1(C#N)C#N` (stereo not given), for which the growth in assay [1] is 101%; in [2] it was 103%; in [3] it was 102%; in assay [4], 103%; in assay [5], 101%; in [6], 117%. Besides, the growth was 74.1% in [7]; 104% in assay [8]; 105% in assay [9]; 91.6% in [10]; 95.1% in [11]; 94.7% in assay [12]. Moreover, the growth in assay [13] was 99%; in [14], 110%; in assay [15], 116%; in [16] it was 97.6%; in assay [17], 110%; in assay [18], 98.2%. In addition, the growth in assay [19] is 93.3%; in [20], 92.8%.

Consider `O=C(Oc1ccc(Cl)cc1[N+](=O)[O-])Oc1ccc(Cl)cc1[N+](=O)[O-]`, for which the growth in assay [1] was 105%; in assay [2], 117%; in [3], 122%; in [4], 113%; in assay [5] it was 111%; in [6], 93.4%. For the same molecule, the growth in [7] is 104%; in assay [8], 99.2%; in assay [9], 119%; in assay [10], 122%; in assay [11] it was 116%; in assay [12], 90.2%. Further, the growth in assay [13] is 135%; in assay [14], 126%; in [15], 124%; in assay [16], 105%; in assay [17], 119%; in [18], 109%. Further, the growth in assay [19] was 107%; in assay [20] it was 109%.

For the molecule `COc1cc2c(cc1OC(C)=O)C(=O)CCCC2`, the growth in assay [1] is 93.6%; in [2], 98.1%; in assay [3] it was 89.9%; in assay [4], 75.4%; in assay [5], 105%; in assay [6], 79%. The growth was 78% in assay [7]; 85.8% in [8]; 86.9% in assay [9]; 135% in assay [10]; 128% in assay [11]; 186% in [12]. In addition, the growth is 93.3% in assay [13]; 112% in assay [14]; 94.2% in assay [15]; 107% in assay [16]; 107% in assay [17]; 90.9% in assay [18]. Moreover, the growth was 86.7% in assay [19] and 87.9% in assay [20].

Turning to `COc1ccc2nc3cc(Cl)ccc3c(Nc3ccc(O)c(CN4CCCC4)c3)c2c1`, the growth in [1] is 47.3%; in [2] it was 97.5%; in [3], 7.91% (active); in [4] it was 26.9%; in assay [5], -27.4% (active); in assay [6], 31.9%. Besides, the growth in assay [7] was -40.7% (active); in [8] it was 27.7%; in assay [9] it was -21.8% (active); in assay [10] it was -19.8% (active); in [11], -9.64% (active); in [12] it was -6.52% (active). The growth in assay [13] was -86.6% (active); in assay [14], 11.7%; in [15], -84% (active); in assay [16], 38.5%; in assay [17], 8.91% (active); in assay [18], -87.4% (active). Further, the growth in assay [19] is -81.1% (active); in [20], -83.2% (active).

`O=c1[nH]c(CN2CCN(c3cccc(Cl)c3)CC2)nc2cc(Cl)ccc12`: the growth in assay [1] was 84.9%; in [2], 87.6%; in assay [3] it was 113%; in assay [4], 89.7%; in assay [5], 104%; in assay [6], 105%. The growth in [7] is 66.6%; in assay [8], 88.9%; in assay [9] it was 90%; in assay [10], 106%; in assay [11] it was 101%; in [12] it was 97.9%. Moreover, the growth is 108% in assay [13]; 104% in assay [14]; 90.3% in assay [15]; 99.3% in [16]; 100% in assay [17]; 94.2% in [18]. Further, the growth in assay [19] is 59.9%; in assay [20] it was 89.1%.

`CCOC(=O)c1c[nH]c2cc(OCC3CC3)c(OCC3CC3)cc2c1=O`: the growth was 110% in [1]; 106% in [2]; 100% in [3]; 109% in [4]; 103% in [5]; 116% in assay [6]. In addition, the growth in assay [7] was 95.5%; in assay [8] it was 109%; in assay [9] it was 120%; in [10] it was 113%; in assay [11], 102%; in assay [12] it was 121%. Further, the growth in [13] is 106%; in [14] it was 119%; in [15], 114%; in assay [16] it was 109%; in [17] it was 103%; in [18] it was 105%. Besides, the growth in assay [19] and in assay [20] was 115% each time.

For the molecule `Cc1c(Cn2cc(COc3ccc(Br)cc3)nn2)c(C)c(Cn2cc(COc3ccc(Br)cc3)nn2)c(C)c1Cn1cc(COc2ccc(Br)cc2)nn1`, the growth in assay [1] was 98.7%; in assay [2] it was 88.2%; in assay [3], 108%; in [4], 84%; in [5] it was 102%; in [6] it was 93.7%. For the same molecule, the growth in [7] is -30.4% (active); in [8], 83.4%; in assay [9], 95.2%; in assay [10], 84.6%; in assay [11] it was 104%; in [12], 103%. Also, the growth was 89.1% in assay [13]; 89.7% in assay [14]; 102% in assay [15]; 97% in [16]; 89.6% in [17]; 96% in [18]. Also, the growth in assay [19] was 80.2%; in assay [20], 97.7%.
